The results in this text go back to PubChem BioAssay (Tox21).

Results filed as inconclusive are left out. Entries that show only a call come without a potency. Active and inactive are the calls of the source. The call rests on the fitted dose curve. Square brackets hold non-standard residues; d marks the D form. Peptide text beside a SMILES is read from it. pGlu = O=C1CC[C@@H](C(=O)O)N1

The assay can be described thus: p53 small molecule agonists, cell-based qHTS assay with human liver microsomes (AID 1963577).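 Further: p53 response element beta-lactamase reporter cells with liver microsomes plus NADPH.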 The essentials:
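p53RE-bla cells; 5 h settle, 37 C/5% CO2; cpd + HLM 0.5 mg/mL + NADPH 0.5 mg/mL (final); 16 h 37 C; LiveBLAzer 2 h RT dark; fluorescence readout.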

Turning to `O=S(=O)(O)c1cc(I)c(O)c2ncccc12`, the Potency entry is “inactive”.
As to `CC(=O)OC(OC(C)=O)c1ccc([N+](=O)[O-])o1`, the Potency entry was “inactive”.
Next, `C=CC(=O)OCCn1c(=O)n(CCOC(=O)C=C)c(=O)n(CCOC(=O)C=C)c1=O`: “inactive”.
Consider `CCCCNCCCC`, for which the Potency result is “inactive”.
For `C[C@]12CC[C@H]3C(=CCc4cc(O)ccc43)[C@@H]1CCC2=O`, the Potency entry was “inactive”.
The result for `O=C(O)CCCCCCCCCC(=O)O` reads “inactive”.
The result for `CCCC(CC)c1ccccc1` (configuration not stated) reads “inactive”; that for `C[C@]12CCC(=O)C=C1C=C[C@@H]1[C@@H]2CC[C@@]2(C)[C@H]1CC[C@@]21CCC(=O)O1`, “inactive”.
The result for `CC(=O)S[C@@H]1CC2=CC(=O)CC[C@]2(C)[C@H]2CC[C@@]3(C)[C@@H](CC[C@@]34CCC(=O)O4)[C@H]12` reads “inactive”; that for `CCNC(=O)[C@@H]1CCCN1C(=O)[C@H](CCCN=C(N)N)NC(=O)[C@H](CC(C)C)NC(=O)CNC(=O)[C@H](Cc1ccc(O)cc1)NC(=O)[C@H](CO)NC(=O)[C@H](Cc1c[nH]c2ccccc12)NC(=O)[C@H](Cc1cnc[nH]1)NC(=O)[C@@H]1CCC(=O)N1` ([pGlu]HWSYGLRP-NHEt), “inactive”.
With `CC(NCCC(c1ccccc1)c1ccccc1)c1ccccc1` (configuration not stated), the Potency result is “inactive”.
The result for `Cc1cc(O)c(C(C)C)cc1Cl` reads “inactive”.
Next, `C[C@H](CCC(=O)O)[C@H]1CC[C@H]2[C@@H]3CC[C@@H]4C[C@H](O)CC[C@]4(C)[C@H]3C[C@H](O)[C@]12C`: “inactive”.
Regarding `CC(C)(C)c1ccc(OC2CCCCC2O)cc1` (configuration not stated), the Potency entry is “inactive”.
Next, `CC(C(O)c1ccccc1)N(C)CCOC(c1ccccc1)c1ccccc1` (configuration not stated): “inactive”; `c1coc(Cn2cccc2)c1`: “inactive”; `CCCC/C=C/C=C\C=O`: “inactive”.
The result for `COCC(=O)O[C@]1(CCN(C)CCCc2nc3ccccc3[nH]2)CCc2cc(F)ccc2[C@@H]1C(C)C` reads “inactive”; that for `CCCCCCCCCOC(=O)CCCCC(=O)OCCCCCCC`, “inactive”; that for `Cc1cc(C)c(/C=C2\C(=O)Nc3ccccc32)[nH]1`, “inactive”.
The result for `CC(Cc1cccc(C(F)(F)F)c1)NCCOC(=O)c1ccccc1` (configuration not stated) reads “inactive”.
With `CC(=O)NCCCS(=O)(=O)O`, the Potency entry is “inactive”.
The result for `COc1cccc2c1C(=O)c1c(O)c3c(c(O)c1C2=O)C[C@@](O)(C(=O)CO)C[C@@H]3O[C@H]1C[C@H](N)[C@H](O[C@@H]2CCCCO2)[C@H](C)O1` reads “inactive”.
Next, `CCCC(=O)OCCc1ccccc1`: “inactive”; `O=C1NC(=O)c2cc([N+](=O)[O-])ccc21`: “inactive”; `O=C1C=CC(=O)N1c1cccc(N2C(=O)C=CC2=O)c1`: “inactive”.
Next, `CCCCC(CC)COP(=O)(O)O` (configuration not stated): “inactive”; `Fc1ccccc1[C@@H](F)COC1CCC(Nc2ncnc3[nH]ncc23)CC1` (some centres not stated): “inactive”; `Cc1nc(N)nc(N)c1-c1ccc(Cl)c(Cl)c1`: “inactive”.
For `CCCc1c(OCCCOc2ccc(OCC(=O)O)cc2)ccc(C(C)=O)c1O`, the Potency result was “inactive”.
The result for `CC(C)(C)CC(C)(C)c1ccc(OCCO)cc1` reads “inactive”.
The result for `CC(C)C[C@H](NC(=O)CNC(=O)[C@H](Cc1ccc(O)cc1)NC(=O)[C@H](CO)NC(=O)[C@H](Cc1c[nH]c2ccccc12)NC(=O)[C@H](Cc1cnc[nH]1)NC(=O)[C@@H]1CCC(=O)N1)C(=O)N[C@@H](CCCN=C(N)N)C(=O)N1CCC[C@H]1C(=O)NCC(N)=O` (stereo in doubt) reads “inactive”.
The result for `CC1(C)CCC(C)(C)c2cc(C(=O)Nc3ccc(C(=O)O)cc3)ccc21` reads “inactive”; that for `CN[C@H]1CC[C@@H](c2ccc(Cl)c(Cl)c2)c2ccc(S(N)(=O)=O)cc21`, “inactive”; that for `Cc1cc2c(C(C)C)c(O)c(O)c(C=O)c2c(O)c1-c1c(C)cc2c(C(C)C)c(O)c(O)c(C=O)c2c1O`, “inactive”.
Consider `CC(C)c1ccc(O)c(C(C)C)c1`, for which the Potency entry is “inactive”.
For the molecule `CCCCCCOc1cc(C)c(O)c(C)c1C`, the Potency entry is “inactive”.
The result for `CCCCCCCCn1sc(Cl)c(Cl)c1=O` reads “inactive”.
The result for `CN1CCN2c3ccccc3Cc3ccccc3C2C1` (configuration not stated) reads “inactive”; that for `CCCCC(=O)O[C@]1(C(=O)CO)[C@@H](C)C[C@H]2[C@@H]3CCC4=CC(=O)C=C[C@]4(C)[C@@]3(F)[C@@H](O)C[C@@]21C`, “inactive”; that for `CCCCCCCCCCCCCCCCCC[N+](C)(C)C`, “inactive”.
Next, `CC1(COc2ccc(CC3SC(=O)NC3=O)cc2)CCCCC1` (configuration not stated): “inactive”.
